# Test results published in PMC11062922 (Nature Chemical Biology, 2023).
# Read-outs that look alike come from different tables or passages of the source.
# Legend:
# [1] = tested on: AAK1; design: species or system human, MV4-11 + K-562 + COLO205 + SK-N-BE2 + OVCAR-8; details: read-out: apparent Kd, n = 1
# [2] = tested on: CLK1; design: species or system human, MV4-11 + K-562 + COLO205 + SK-N-BE2 + OVCAR-8; details: read-out: apparent Kd, compound concentrations: 100 nM and 1000 nM (sheet 'Samples'), n = 1
# [3] = tested on: CSNK2A1;CSNK2A3; design: species or system human, MV4-11 + K-562 + COLO205 + SK-N-BE2 + OVCAR-8; details: read-out: apparent Kd, compound concentrations: 100 nM and 1000 nM (sheet 'Samples'), n = 1
# [4] = tested on: CSNK2A2; design: species or system human, MV4-11 + K-562 + COLO205 + SK-N-BE2 + OVCAR-8; details: read-out: apparent Kd, compound concentrations: 100 nM and 1000 nM (sheet 'Samples'), n = 1
# [5] = target: Q6ZSR9 (human, UniProt Q6ZSR9); design: species or system MV4-11 + K-562 + COLO205 + SK-N-BE2 + OVCAR-8; details: read-out: apparent Kd, n = 1
# [6] = tested on: BMP2K; design: species or system human, MV4-11 + K-562 + COLO205 + SK-N-BE2 + OVCAR-8; details: read-out: apparent Kd, n = 1
# [7] = tested on: CLK4; design: species or system human, MV4-11 + K-562 + COLO205 + SK-N-BE2 + OVCAR-8; details: read-out: apparent Kd, compound concentrations: 100 nM and 1000 nM (sheet 'Samples'), n = 1
# [8] = tested on: NUAK1; design: species or system human, MV4-11 + K-562 + COLO205 + SK-N-BE2 + OVCAR-8; details: read-out: apparent Kd, compound concentrations: 100 nM and 1000 nM (sheet 'Samples'), n = 1
# [9] = tested on: FLT4; design: species or system human, MV4-11 + K-562 + COLO205 + SK-N-BE2 + OVCAR-8; details: read-out: apparent Kd, compound concentrations: 100 nM and 1000 nM (sheet 'Samples'), n = 1
# [10] = tested on: GSK3A; design: species or system human, MV4-11 + K-562 + COLO205 + SK-N-BE2 + OVCAR-8; details: read-out: apparent Kd, compound concentrations: 100 nM and 1000 nM (sheet 'Samples'), n = 1
# [11] = tested on: GSK3B; design: species or system human, MV4-11 + K-562 + COLO205 + SK-N-BE2 + OVCAR-8; details: read-out: apparent Kd, compound concentrations: 100 nM and 1000 nM (sheet 'Samples'), n = 1
# [12] = tested on: GAK; design: species or system human, MV4-11 + K-562 + COLO205 + SK-N-BE2 + OVCAR-8; details: read-out: apparent Kd; compound concentrations: 100 nM and 1000 nM (sheet 'Samples'), CATDS: 3.35725694953104E-2; n = 1
# [13] = tested on: PAK4; design: species or system human, MV4-11 + K-562 + COLO205 + SK-N-BE2 + OVCAR-8; details: read-out: apparent Kd; compound concentrations: 100 nM and 1000 nM (sheet 'Samples'), CATDS: 1.9668858061390699E-2; n = 1
# [14] = tested on: PKN1; design: species or system human, MV4-11 + K-562 + COLO205 + SK-N-BE2 + OVCAR-8; details: read-out: apparent Kd; compound concentrations: 100 nM and 1000 nM (sheet 'Samples'), CATDS: 1.63422390888056E-2; n = 1
# [15] = tested on: PKN3; design: species or system human, MV4-11 + K-562 + COLO205 + SK-N-BE2 + OVCAR-8; details: read-out: apparent Kd; compound concentrations: 100 nM and 1000 nM (sheet 'Samples'), CATDS: 1.86767996374981E-2; n = 1
# [16] = tested on: PRKAG1; design: species or system human, MV4-11 + K-562 + COLO205 + SK-N-BE2 + OVCAR-8; details: read-out: apparent Kd; compound concentrations: 100 nM and 1000 nM (sheet 'Samples'), CATDS: 2.2977618233773301E-2; n = 1
# [17] = tested on: RET; design: species or system human, MV4-11 + K-562 + COLO205 + SK-N-BE2 + OVCAR-8; details: read-out: apparent Kd, compound concentrations: 100 nM and 1000 nM (sheet 'Samples'), n = 1
# [18] = tested on: SIK2; design: species or system human, MV4-11 + K-562 + COLO205 + SK-N-BE2 + OVCAR-8; details: read-out: apparent Kd; compound concentrations: 100 nM and 1000 nM (sheet 'Samples'), CATDS: 2.09056260277059E-2; n = 1
# [19] = tested on: MELK; design: species or system human, MV4-11 + K-562 + COLO205 + SK-N-BE2 + OVCAR-8; details: read-out: apparent Kd; compound concentrations: 100 nM and 1000 nM (sheet 'Samples'), CATDS: 0.103385588540624; n = 1
# [20] = compound concentrations:100 nM and 1000 nM (sheet 'Samples')
# Q6ZSR9, sequence (Q6ZSR9 whole entry, looked up): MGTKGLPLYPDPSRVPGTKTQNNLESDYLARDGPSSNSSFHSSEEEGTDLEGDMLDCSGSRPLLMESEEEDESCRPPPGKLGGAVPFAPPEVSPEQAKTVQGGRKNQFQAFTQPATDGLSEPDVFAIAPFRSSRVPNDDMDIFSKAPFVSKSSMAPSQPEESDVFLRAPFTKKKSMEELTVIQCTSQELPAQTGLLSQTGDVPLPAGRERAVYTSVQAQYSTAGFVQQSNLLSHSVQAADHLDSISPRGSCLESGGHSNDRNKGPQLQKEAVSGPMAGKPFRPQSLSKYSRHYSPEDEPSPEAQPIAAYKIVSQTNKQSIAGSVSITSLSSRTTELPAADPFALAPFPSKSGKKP
smiles,measurement,setting,value
O=C1N=C(NCCc2cccs2)S/C1=C\c1ccc2ncccc2c1 [RO4508348-000],potency estimated from few doses,"[1]; compound concentrations: 100 nM and 1000 nM (sheet 'Samples'), CATDS: 0.107531235495484",1290 nM
same,potency estimated from few doses,[2]; CATDS: 0.103004978566102,1450 nM
same,potency estimated from few doses,[3]; CATDS: 0.103993193967583,1410 nM
same,potency estimated from few doses,[4]; CATDS: 0.109129966582831,1250 nM
same,potency estimated from few doses,"[5]; compound concentrations: 100 nM and 1000 nM (sheet 'Samples'), CATDS: 0.123024935972758",947 nM
NS(=O)(=O)c1ccc(N/C=C2\C(=O)Nc3ccc4ncsc4c32)cc1 [GW297361X],potency estimated from few doses,"[1]; compound concentrations: 100 nM and 1000 nM (sheet 'Samples'), CATDS: 4.1332868698359997E-2",785 nM
same,potency estimated from few doses,"[6]; compound concentrations: 100 nM and 1000 nM (sheet 'Samples'), CATDS: 4.6280622165998701E-2",615 nM
same,potency estimated from few doses,[7]; CATDS: 3.6697746350308501E-2,1050 nM
same,potency estimated from few doses,[3]; CATDS: 3.0344109186555501E-2,1830 nM
same,potency estimated from few doses,[4]; CATDS: 3.6316988085140701E-2,1070 nM
same,potency estimated from few doses,[8]; CATDS: 0.30685592880619,33.6 nM
same,potency estimated from few doses,"[5]; compound concentrations: 100 nM and 1000 nM (sheet 'Samples'), CATDS: 3.8953206873676101E-2",902 nM
COc1cc[nH]c1/C=C1\C(=O)Nc2ccc([N+](=O)[O-])c(N3CC[C@@H](O)C3)c21 [RO0504985-000],potency estimated from few doses,"[1]; compound concentrations: 100 nM and 1000 nM (sheet 'Samples'), CATDS: 0.119322014743116",46.2 nM
same,potency estimated from few doses,"[6]; compound concentrations: 100 nM and 1000 nM (sheet 'Samples'), CATDS: 0.146188418361926",33 nM
same,potency estimated from few doses,[9]; CATDS: 3.5350973360848997E-2,1020 nM
same,potency estimated from few doses,[10]; CATDS: 6.9215882134984696E-2,143 nM
same,potency estimated from few doses,[11]; CATDS: 8.07850710279054E-2,99.7 nM
same,potency estimated from few doses,[8]; CATDS: 0.113358948941002,50.6 nM
same,potency estimated from few doses,"[5]; compound concentrations: 100 nM and 1000 nM (sheet 'Samples'), CATDS: 0.13185454777653499",39 nM
Cl.Cn1c(=O)c(Cc2ccccc2F)cc2cnc(NC3CCOCC3)nc21 [RO3305377-001],potency estimated from few doses,"[1]; compound concentrations: 100 nM and 1000 nM (sheet 'Samples'), CATDS: 2.16510603665701E-2",917 nM
same,potency estimated from few doses,"[6]; compound concentrations: 100 nM and 1000 nM (sheet 'Samples'), CATDS: 1.6723713809558501E-2",1910 nM
same,potency estimated from few doses,[2]; CATDS: 1.9184829290140398E-2,1250 nM
same,potency estimated from few doses,[7]; CATDS: 2.3036060895887101E-2,796 nM
same,potency estimated from few doses,[9]; CATDS: 1.78487472229053E-2,1540 nM
same,potency estimated from few doses,[12],389 nM
same,potency estimated from few doses,[10]; CATDS: 3.04876999302407E-2,459 nM
same,potency estimated from few doses,[11]; CATDS: 2.4100870065686699E-2,722 nM
same,potency estimated from few doses,[13],1170 nM
same,potency estimated from few doses,[14],2080 nM
same,potency estimated from few doses,[15],1350 nM
same,potency estimated from few doses,[16],801 nM
same,potency estimated from few doses,"[5]; compound concentrations: 100 nM and 1000 nM (sheet 'Samples'), CATDS: 2.0313751812051702E-2",1070 nM
same,potency estimated from few doses,[17]; CATDS: 2.33186267232918E-2,775 nM
same,potency estimated from few doses,[18],998 nM
CC(C)N1CC(=O)N(C)c2cnc(Nc3cccc(S(=O)(=O)CCN4CCOCC4)c3)nc21 [BI00009348],potency estimated from few doses,"[1]; compound concentrations: 100 nM and 1000 nM (sheet 'Samples'), CATDS: 7.4673370536537498E-2",662 nM
same,potency estimated from few doses,"[6]; compound concentrations: 100 nM and 1000 nM (sheet 'Samples'), CATDS: 7.1051362969771797E-2",736 nM
same,potency estimated from few doses,[11]; CATDS: 6.9045357407431895E-2,783 nM
same,potency estimated from few doses,[8]; CATDS: 5.8980010573034099E-2,1140 nM
same,potency estimated from few doses,"[5]; compound concentrations: 100 nM and 1000 nM (sheet 'Samples'), CATDS: 6.16877896582032E-2",1020 nM
CNc1nccc(-c2ccc3c(N)n[nH]c3c2)n1 [GSK2206003A],potency estimated from few doses,"[1]; compound concentrations: 100 nM and 1000 nM (sheet 'Samples'), CATDS: 0.11797009071744601",108 nM
same,potency estimated from few doses,"[6]; compound concentrations: 100 nM and 1000 nM (sheet 'Samples'), CATDS: 5.7170227951540302E-2",897 nM
same,potency estimated from few doses,[2]; CATDS: 0.21779714475359599,36.5 nM
same,potency estimated from few doses,[7]; CATDS: 0.18290440862860499,48 nM
same,potency estimated from few doses,[19],145 nM
same,potency estimated from few doses,"[5]; compound concentrations: 100 nM and 1000 nM (sheet 'Samples'), CATDS: 0.14345562945172299",73.1 nM
same,potency estimated from few doses,[17]; CATDS: 0.14057536576690199,76 nM
Cl.Cl.NCC(NCc1ccc(-c2ccnc3[nH]ccc23)s1)c1ccccc1.NCC(NCc1ccc(-c2ccnc3[nH]ccc23)s1)c1ccccc1 (stereo not shown) [GSK1321565A],potency estimated from few doses,[1]; [20],820 nM
same,potency estimated from few doses,[6]; [20],982 nM
same,potency estimated from few doses,[5]; [20],942 nM
